Laboratory results: PubChem BioAssay (EPA / NIEHS)
Where “and” joins values, the source holds several entries; their conditions need not be identical. Equal values may be shown once. Some compounds were tested as several samples or in several runs, with calls that do not always agree. Calls of active or inactive are those of the source. How the source made its calls: active means hit-call score of the fitted dose curve at least 0.9, where 1 is the maximum; inactive means score below 0.9.

What was measured:
[1] = read-out: E-selectin (Homo sapiens) (UniProt P16581); experiment: BSK_3C_Eselectin: BioMAP Diversity Plus: 3C Assay for Eselectin Biomarker Activity (AID 2283015); conditions: primary human endothelial cells (HUVEC); actives raise or lower the signal
Procedure, shortened: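 Human vascular endothelium from umbilical vein is exposed to test chemicals for 24 h. E-selectin levels are read by ELISA and compared with DMSO controls.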

[2] = read-out: Human Leukocyte Antigen - DR isotype (HLADR), HLA-DRA (gene 3122); experiment: BSK_3C_HLADR: BioMAP Diversity Plus: 3C Assay for Human Leukocyte Antigen - DR isotype (HLADR) Biomarker Activity (AID 2283019); conditions: primary human endothelial cells (HUVEC); actives raise or lower the signal
Procedure, shortened: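 Endothelial cells from human umbilical vein are treated with test chemical; after 24 h, HLA-DR levels are measured by ELISA. Data are fitted in both directions using DMSO as the baseline.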

[3] = read-out: Matrix Metallopeptidase 1 (MMP1), MMP1 (gene 4312); experiment: BSK_BE3C_MMP1: BioMAP Diversity Plus: BE3C Assay for Matrix Metallopeptidase 1 (MMP1) Biomarker Activity (AID 2283024); conditions: primary human bronchial epithelial cells; actives raise or lower the signal
Procedure, shortened: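 Dose cells, wait 24 h, run MMP1 ELISA; cells are human bronchial epithelial primaries. Both increases and decreases relative to DMSO counted.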

[4] = read-out: Pselectin, SELP (gene 6403); experiment: BSK_4H_Pselectin: BioMAP Diversity Plus: 4H Assay for Pselectin Biomarker Activity (AID 2283026); conditions: primary human endothelial cells (HUVEC); actives raise or lower the signal
Procedure, shortened: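 Human vascular endothelium from umbilical vein; P-selectin measured by ELISA at 24 h post-dose, with cytotoxicity checked by sulforhodamine B total-protein staining in parallel cultures (0.1% SRB after 10% TCA fixation, read at 560 nm).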

[5] = read-out: Human Leukocyte Antigen - DR isotype (HLADR), HLA-DRA (gene 3122); experiment: BSK_BE3C_HLADR: BioMAP Diversity Plus: BE3C Assay for Human Leukocyte Antigen - DR isotype (HLADR) Biomarker Activity (AID 2283032); conditions: primary human bronchial epithelial cells; actives raise or lower the signal
Procedure, shortened: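 Signal came from an ELISA for HLA-DR in human bronchial epithelial primary cells harvested 24 h after treatment; gain- and loss-of-signal fitting used DMSO controls as reference.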

[6] = read-out: Vascular cell adhesion molecule 1 (VCAM1), VCAM1 (gene 7412); experiment: BSK_4H_VCAM1: BioMAP Diversity Plus: 4H Assay for Vascular cell adhesion molecule 1 (VCAM1) Biomarker Activity (AID 2283033); conditions: primary human endothelial cells (HUVEC); actives raise or lower the signal
Procedure, shortened: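 Endpoint derived from bidirectional fitting against DMSO controls of VCAM-1 ELISA signal in umbilical vein endothelial cells sampled at 24 h following treatment.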

[7] = read-out: Interferon-gamma inducible Protein 10 (IP10), CXCL10 (gene 3627); experiment: BSK_BE3C_IP10: BioMAP Diversity Plus: BE3C Assay for Interferon-gamma inducible Protein 10 (IP10) Biomarker Activity (AID 2283034); conditions: primary human bronchial epithelial cells; actives raise or lower the signal
Procedure, shortened: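 Using primary human bronchial epithelial cultures, the assay captures IP-10 by ELISA one day (24 h) after exposure. Parallel SRB staining of total protein flags overt cytotoxicity. Fits run bidirectionally relative to DMSO.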

[8] = read-out: urokinase plasminogen activator (uPA), PLAU (gene 5328); experiment: BSK_BE3C_uPA: BioMAP Diversity Plus: BE3C Assay for urokinase plasminogen activator (uPA) Biomarker Activity (AID 2283038); conditions: primary human bronchial epithelial cells; actives raise or lower the signal
Procedure, shortened: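 Measured by ELISA: uPA from human primary bronchial epithelial cells 24 h after chemical treatment. Values derive from bidirectional curve fitting with DMSO serving as negative control. Total protein by SRB staining in parallel wells flagged overt cytotoxicity.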

[9] = read-out: Interleukin-6 (IL6), IL6 (gene 3569); experiment: BSK_CASM3C_IL6: BioMAP Diversity Plus: CASM3C Assay for Interleukin-6 (IL6) Biomarker Activity for (AID 2283040); conditions: primary human coronary artery smooth muscle cells; actives raise or lower the signal
[10] = read-out: Monokine induced gamma interferon (MIG), CXCL9 (gene 4283); experiment: BSK_CASM3C_MIG: BioMAP Diversity Plus: CASM3C Assay for Monokine induced gamma interferon (MIG) Biomarker Activity (AID 2283048); conditions: primary human coronary artery smooth muscle cells; actives raise or lower the signal;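 further: MIG protein level measured by ELISA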
[11] = read-out: Tissue Factor, F3 (gene 2152); experiment: BSK_CASM3C_TissueFactor: BioMAP Diversity Plus: CASM3C Assay for Tissue Factor Biomarker Activity (AID 2283052); conditions: primary human coronary artery smooth muscle cells; actives raise or lower the signal;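 further: cell surface tissue factor protein level read by ELISA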
[12] = read-out: Urokinase-type plasminogen activator receptor (uPAR), PLAUR (gene 5329); experiment: BSK_CASM3C_uPAR: BioMAP Diversity Plus: CASM3C Assay for Urokinase-type plasminogen activator receptor (uPAR) Biomarker Activity (AID 2283054); conditions: primary human coronary artery smooth muscle cells; actives raise or lower the signal;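 further: cell-surface uPAR protein level quantified by ELISA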
[13] = read-out: Epidermal growth factor receptor (EGFR), EGFR (gene 1956); experiment: BSK_hDFCGF_EGFR: BioMAP Diversity Plus: hDFCGF Assay for Epidermal growth factor receptor (EGFR) Biomarker Activity (AID 2283057); conditions: primary human foreskin fibroblasts; actives raise or lower the signal
Procedure, shortened: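 Measured by ELISA: EGFR levels on primary human foreskin fibroblasts 24 h after chemical treatment, analysed relative to DMSO with bidirectional fitting.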

[14] = read-out: Intercellular Adhesion Molecule 1 (ICAM1), ICAM1 (gene 3383); experiment: BSK_KF3CT_ICAM1: BioMAP Diversity Plus: KF3CT Assay for Intercellular Adhesion Molecule 1 (ICAM1) Biomarker Activity (AID 2283067); conditions: primary human keratinocytes with fibroblasts; actives raise or lower the signal
Procedure, shortened: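 Dose the keratinocyte/fibroblast co-culture, wait 24 h, measure ICAM-1 by ELISA, then fit increases or decreases against DMSO. Cytotoxicity is checked in parallel cultures by SRB total-protein staining.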

[15] = read-out: E-selectin (Homo sapiens) (UniProt P16581); experiment: BSK_LPS_Eselectin: BioMAP Diversity Plus: LPS Assay for Eselectin Biomarker Activity (AID 2283077); conditions: primary human HUVEC with PBMC; actives raise or lower the signal
Procedure, shortened: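 Signal of E-selectin, detected by ELISA, served as the endpoint; cells were umbilical vein endothelium with PBMC, read 24 h after treatment. DMSO defined baseline, and both increases and decreases were fitted.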

[16] = read-out: Interleukin-8 (IL8), CXCL8 (gene 3576); experiment: BSK_LPS_IL8: BioMAP Diversity Plus: LPS Assay for Interleukin-8 (IL8) Biomarker Activity (AID 2283078); conditions: primary human HUVEC with PBMC; actives raise or lower the signal
Procedure, shortened: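 Endothelial cells and PBMC from human donors are co-cultured, treated with chemicals and LPS, then assayed for IL-8 by ELISA after 24 h. Parallel SRB staining (0.1% SRB after 10% TCA fixation, 560 nm) flags cytotoxicity.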

[17] = read-out: Interleukin-1 alpha (IL1a), IL1A (gene 3552); experiment: BSK_LPS_IL1a: BioMAP Diversity Plus: LPS Assay for Interleukin-1 alpha (IL1a) Biomarker Activity (AID 2283080); conditions: primary human HUVEC with PBMC; actives raise or lower the signal
Procedure, shortened: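 Measured: IL-1 alpha via ELISA at 24 h in LPS-activated human umbilical vein endothelium–PBMC co-culture. Baseline: DMSO, bidirectional fitting.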

[18] = read-out: Macrophage colony-stimulating factor (MCSF), CSF1 (gene 1435); experiment: BSK_LPS_MCSF: BioMAP Diversity Plus: LPS Assay for Macrophage colony-stimulating factor (MCSF) Biomarker Activity (AID 2283083); conditions: primary human HUVEC with PBMC; actives raise or lower the signal
Procedure, shortened: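 Compound is added to a human vascular primary co-culture of umbilical vein endothelium and blood mononuclear cells. After 24 h, M-CSF is quantified by ELISA. Signal changes are fitted in both directions against DMSO.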

CD69, CD69 (gene 969) = experiment: BSK_SAg_CD69: BioMAP Diversity Plus: SAg Assay for CD69 Biomarker Activity (AID 2283089); conditions: primary human HUVEC with PBMC; actives raise or lower the signal;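 on AC50: cell surface CD69 protein quantified by ELISA with fluorescence detection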
Procedure, shortened: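 ELISA, fluorescence read-out: CD69 on human umbilical vein endothelial cell + PBMC co-culture, 24 h post-dosing. Gain or loss of signal fitted bidirectionally against DMSO baseline.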

[19] = BSK_SAg_PBMCCytotoxicity: PBMC Cytotoxicity Assessment in the BioMAP Diversity Plus: SAg Assay (AID 2283093); conditions: primary human HUVEC with PBMC;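 further: PBMC viability measured as Alamar Blue reduction fluorescence at 546/580 nm; fitted both ways against DMSO so a hit may be loss or gain of signal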;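 on AC50: PBMC superantigen activated with SEB plus TSST-1 one hour after compound addition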
Procedure, shortened: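 HUVEC/PBMC co-culture; PBMC exposed to chemical 1 h before SEB and TSST-1 activation (20 ng/mL each), incubated 90 h, then Alamar Blue 6 h, fluorescence 546/580 nm. Bidirectional fit versus DMSO baseline.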

Measured: AC50

Chain of E-selectin (Homo sapiens) (P16581 whole entry, looked up): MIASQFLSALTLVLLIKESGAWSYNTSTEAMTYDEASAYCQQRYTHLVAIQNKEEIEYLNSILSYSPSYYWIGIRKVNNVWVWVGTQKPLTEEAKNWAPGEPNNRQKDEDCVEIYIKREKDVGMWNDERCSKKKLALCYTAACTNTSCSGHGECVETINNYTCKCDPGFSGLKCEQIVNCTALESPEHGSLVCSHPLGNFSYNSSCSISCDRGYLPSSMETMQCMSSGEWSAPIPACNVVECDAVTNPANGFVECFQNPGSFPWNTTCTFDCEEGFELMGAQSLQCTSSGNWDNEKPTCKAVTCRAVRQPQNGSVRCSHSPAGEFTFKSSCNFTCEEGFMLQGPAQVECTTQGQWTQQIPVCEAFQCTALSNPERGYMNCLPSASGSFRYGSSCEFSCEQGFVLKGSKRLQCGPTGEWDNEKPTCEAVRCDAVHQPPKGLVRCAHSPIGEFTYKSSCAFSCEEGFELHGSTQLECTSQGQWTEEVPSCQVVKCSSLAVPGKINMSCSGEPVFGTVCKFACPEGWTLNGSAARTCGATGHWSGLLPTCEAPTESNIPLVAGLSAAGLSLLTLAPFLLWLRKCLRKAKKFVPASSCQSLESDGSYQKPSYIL

CCCCC(CC)COC(=O)C=Cc1ccc(OC)cc1 (stereo not given)
inactive: [3] | [5] | [7] | [8] | [9] | [10] | [11] | [12] | [13] | [14] | [15] | [16] | [17] | [19]
active: [1] 27.5 µM and 11.4 µM | [2] 30.4 µM and 22.1 µM | [4] 33.3 µM and 38.7 µM | [6] 5.26 µM and 3.42 µM | [10] 32.4 µM | [11] 6.67 µM | [15] 13.2 µM | [16] 12.9 µM | [18] 32 µM and 14.8 µM | CD69, CD69 (gene 969) 26.3 µM and 18.6 µM | [19] 36.1 µM

COc1cc(CNC(=O)CCCC/C=C/C(C)C)ccc1O
active: [2] 20 µM and 9.23 µM | [3] 14.4 µM and 14 µM | CD69, CD69 (gene 969) 27.1 µM
inactive: [1] | [4] | [5] | [6] | [7] | [8] | [9] | [10] | [11] | [12] | [13] | [14] | [15] | [16] | [17] | [18] | CD69, CD69 (gene 969) | [19]

COc1ccccc1Oc1c(NS(=O)(=O)c2ccc(C(C)(C)C)cc2)nc(-c2ncccn2)nc1OCCO
inactive: [1] | [2] | [3] | [4] | [5] | [6] | [7] | [8] | [9] | [10] | [12] | [13] | [14] | [15] | [17] | [18] | CD69, CD69 (gene 969) | [19]
active: [3] 20 µM | [11] 1.97 µM and 5.36 µM | [16] 20 µM and 9.01 µM | [17] 10.4 µM

O=[N+]([O-])c1cc(S(=O)(=O)Nc2ccccc2)ccc1Nc1ccccc1
active: [1] 13.3 µM | [2] 13.9 µM | [3] 5.29 µM and 5.21 µM | [4] 32.2 µM and 31.7 µM | [5] 31 µM and 32 µM | [6] 27.2 µM | [7] 32.4 µM and 31.9 µM | [8] 34.9 µM | [9] 20 µM and 10.3 µM | [13] 30.4 µM and 31.3 µM | [14] 32.8 µM and 32.4 µM | [15] 20 µM and 26.5 µM | [16] 22.7 µM and 20 µM | [18] 9.74 µM | CD69, CD69 (gene 969) 22 µM and 18 µM
inactive: [1] | [6] | [8] | [10] | [11] | [12] | [17] | [18] | [19]

OC(C(F)(F)F)(C(F)(F)F)C(O)(C(F)(F)F)C(F)(F)F
active: [1] 21.5 µM and 30 µM | [2] 29.4 µM and 26.4 µM | [4] 22.1 µM and 21.4 µM | [5] 48.2 µM and 45.4 µM | [6] 24.3 µM and 30 µM | [7] 42.6 µM and 43.6 µM | [8] 28.8 µM and 32.2 µM | [9] 41.2 µM | [10] 39.8 µM and 30 µM | [12] 19.3 µM and 22.6 µM | [13] 5.95 µM | [14] 48.3 µM | [15] 24.4 µM and 51.9 µM | [18] 22 µM and 21.7 µM | CD69, CD69 (gene 969) 18.5 µM and 17.7 µM
inactive: [3] | [9] | [11] | [13] | [14] | [16] | [17] | [19]
